# Laboratory results from PubChem BioAssay (EPA / NIEHS).
# Inconclusive results are not listed. The source made the active and inactive calls. How the source made its calls, unless noted: active means hit-call score of the fitted dose curve at least 0.9, where 1 is the maximum; inconclusive means response in the unintended direction; inactive means score below 0.9.
# Experiments:
# [1] = VALA_TUBIPS_Antagonist_TubuleLength: VALA Sciences human iPS-derived Endothelial Tubule Formation (TUBIPS) Antagonist Assay (AID 2284313)
# Outline: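 Cells grown 3 days with 10 ng/ml VEGF, then exposed to compounds in VEGF medium for another 3 days. After fixation, nuclear stain and CD31 immunofluorescence imaging gave mean total tubule length against 0.1% DMSO; suramin (100 uM) inhibition control.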
# [2] = VALA_MIGHUV2_CellCount: Viability Assessment in the VALA Sciences human Umbilical Vein Endothelial Cell Migration (MIGHUV) Assay, Area of Scratch Wound after Recovery (AID 2284314)
# Outline: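 Scratch-wounded HUVEC monolayers received test chemical within 30 min, 6-point concentration response in triplicate, 0.1 % DMSO vehicle. After 24 h wound recovery, fixed cells were Hoechst-stained and nuclei imaged; loss of signal versus DMSO indicates reduced viability.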
# [3] = VALA_MIGHUV2_Bcatenin: VALA Sciences human Umbilical Vein Endothelial Cell Migration (MIGHUV) Assay, Nuclear Translocation of beta-Catenin after Recovery (AID 2284315)
# Outline: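 HUVEC (4000 cells/well) scratch-wounded, dosed within 30 min over 6 concentrations in triplicate, recovered 24 h. After fixation, Hoechst and anti-beta-catenin immunofluorescence imaged for nuclear CTNB. Gain of signal versus 0.1% DMSO.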
# [4] = VALA_MIGHUV2_WoundArea: VALA Sciences human Umbilical Vein Endothelial Cell Migration (MIGHUV) Assay, Area of Scratch Wound after Recovery (AID 2284316)
# Outline: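 HUVEC seeded at 9000 cells/well, scratched after 24 h; test chemical added within 30 min, 6-point concentration response in triplicate (0.1% DMSO vehicle). After 24 h wound recovery, cells fixed and Hoechst-stained nuclei in wound area imaged; Cytochalasin D reference control.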
# [5] = VALA_TUBIPS_Antagonist_CellCount: Viability Assessment in the VALA Sciences human iPS-derived Endothelial Tubule Formation (TUBIPS) Antagonism Assay (AID 2284335)
# Description: VALA_TUBIPS_Agonist is a cell-based, multiplexed assay that uses human iPS-derived endothelial cells (iPSC). Measurements were taken 72 hours after chemical dosing in a 96-well plate.VALA_TUBIPS_Antagonist_CellCount is the one of two assay components measured from the VALA_TUBIPS_Antagonist assay. It is designed to make measurements of viability, a form of viability reporter, as detected with fluorescence intensity signals by HCS Fluorescent Imaging technology. Data from the assay component VALA_TUBIPS_Antagonist_CellCount was analyzed at the endpoint, VALA_TUBIPS_Antagonist_CellCount, in the positive analysis fitting direction relative to DMSO as the negative control and baseline of activity. Using a type of viability reporter, loss-of-signal activity can be used to understand viability. To generalize the intended target to other relatable targets, this assay endpoint is annotated to the cell cycle intended target family, where the subfamily is cell count.
# This HUVEC-HDF assay was designed to detect chemical suppression of tubulogenesis, i.e. antagonism. To measure tubulogenesis antagonism, HUVEC cells were co-cultured with HDF cells at a 1:3 ratio for 3-days in 10 ng/ml VEGF (i.e., favorable conditions with growth factors), then changed to assay medium containing 10 ng/ml VEGF and ToxCast compounds for an additional 3-day period. […]
# [6] = VALA_MIGHUV1_ScratchOnly_WoundArea: VALA Sciences human Umbilical Vein Endothelial Cell Migration (MIGHUV) Assay, Area of Scratch Wound Inhibited Recovery (AID 2284336)
# Outline: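 HUVEC monolayers (9000 cells/well) were scratched after 24 h, dosed within 30 min (six concentrations, triplicate, 0.1% DMSO), allowed 24 h recovery, then fixed. Hoechst-stained nuclei in the wound imaged; cytochalasin D as reference.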
# [7] = VALA_TUBHUV_Agonist_TubuleLength: VALA Sciences human Umbilical Vein Endothelial Tubule Formation (TUBHUV) Agonism Assay (AID 2284337)
# Outline: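 HUVEC co-cultured with fibroblasts (1:3) 3 days in 10 ng/ml VEGF, then 3 days with compound plus VEGF; 0.1 % DMSO neutral control. Fixed, nuclear and CD31 stained; tubule length by fluorescence imaging.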
# [8] = VALA_TUBIPS_Agonist_CellCount: Viability Assessment in the VALA Sciences human iPS-derived Endothelial Tubule Formation (TUBIPS) Agonism Assay (AID 2284338)
# [9] = system: TTR (gene 7276); assay: CCTE_GLTED_hTTR_0.5uM: CCTE's human Transthyretin (hTTR) Inhibition Assay, with 0.5uM TTR, Great Lakes Toxicology and Ecology Division (GLTED) Lab (AID 2284320; active means hit-call score of the fitted dose curve at least 0.9, where 1 is the maximum; inactive means score below 0.9)
# Outline: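 Cell-free displacement assay in which human TTR at 0.5 uM was incubated with test chemical for 2 h. Displacement of the ANSA probe was read by fluorescence at 380 nm excitation/475 nm emission. Loss of signal was fitted in the positive direction versus DMSO.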
# [10] = IUF_NPC1_cytotoxicity_72hr: Cytotoxicity Assessment at 72 hours in the Leibniz Research Institute for Environmental Medicine (IUF) Neural Progenitor Cell Proliferation Assay (NPC1) (AID 2284332);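 further: rising LDH signal means more cytotoxicity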
# Outline: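 hNPC spheres (fetal brain, gestational week 16-19) grown under proliferative EGF/FGF conditions, pH 7.2-7.6, were treated continuously for 72 h. Cytotoxicity came from LDH-coupled resazurin fluorescence in each well's supernatant.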
# [11] = CCTE_Deisenroth_H295R-HTRF_384WELL_ESTRADIOL: CCTE's H295R-HTRF Assay Evaluation of Estradiol Concentration, Deisenroth Lab (AID 2284361; active means hit-call score of the fitted dose curve at least 0.9, where 1 is the maximum; inactive means score below 0.9); details: actives raise or lower the signal
# Outline: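 H295R cells exposed 48 h to chemicals at 0.001 - 100 uM final (nine points, triplicate); estradiol in conditioned medium measured by HTRF immunoassay, fitted bidirectionally versus DMSO. Viability by CellTiter-Glo on same plates.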
# [12] = CCTE_Deisenroth_H295R-HTRF_384WELL_TESTOSTERONE: CCTE's H295R-HTRF Assay Evaluation of Testosterone Concentration, Deisenroth Lab (AID 2284373; active means hit-call score of the fitted dose curve at least 0.9, where 1 is the maximum; inactive means score below 0.9); details: actives raise or lower the signal
# Outline: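 H295R cells were acclimated 24 h, then exposed 48 h to nine concentrations (0.001–100 uM final) in technical triplicate, n=5. Testosterone in conditioned medium was measured by HTRF (em 620/665 nm). Fitting was bidirectional versus DMSO; CellTiter-Glo viability ran on the same plates.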
smiles,measurement,setting,value
CC(C)(C)c1cc(O)ccc1O,outcome,[1],inactive
same,AC50,[2],74.3 µM (active)
same,AC50,[3],82.8 µM (active)
same,AC50,[4],73 µM (active)
same,outcome,[5],inactive
same,outcome,[6],inactive
same,AC50,[7],56 µM (active)
same,AC50,[8],50 µM (active)
ClCC(Cl)CCl,outcome,[2],inactive
same,outcome,[4],inactive
same,outcome,[5],inactive
same,outcome,[6],inactive
same,outcome,[7],inactive
same,outcome,[8],inactive
O=C(O)C(F)(F)C(F)(F)C(F)(F)C(F)(F)C(F)(F)C(F)(F)C(F)(F)C(F)(F)C(F)(F)C(F)(F)F,AC50,[9],1.98 µM (active)
O=C(O)C(F)(F)C(F)(F)C(F)(F)C(F)(F)C(F)(F)C(F)(F)F,AC50,[9],0.395 µM (active)
CCOP(=S)(OCC)Oc1nc(Cl)c(Cl)cc1Cl,outcome,[10],inactive
COP(=O)(OC)O/C(=C\Cl)c1cc(Cl)c(Cl)cc1Cl,AC50,[10],75.5 µM (active)
CCC1(c2ccc(N)cc2)CCC(=O)NC1=O (configuration not stated),outcome,[11],inactive
same,outcome,[12],inactive
Fc1ccc(C2(Cn3cncn3)OC2c2ccccc2Cl)cc1 (configuration not stated),AC50,[11],1.14 µM (active)
same,AC50,[12],1.23 µM (active)
